Structures are written as SMILES. Among all 52,000 compounds or so, about 4,300 (8.3%) were called active. Many of the other results were omitted from the sample, so actives are more common in it than they were. Values without a mark were called inactive. Rule as the data show it: active = survival mostly below about 52% (no sharp cut-off); inactive = mostly above about 56%.

The assay deals with DeltatarO mutant. The assay is described as follows: growth inhibition of S. aureus wild type versus tarO mutant, primary screen, teichoic acid synthesis inhibitors, RN4220, OD600 (AID 463173). Conditions: OD600, 18 h, stronger effect = lower value, screened at 18.75 µg/mL (by protocol).
`Oc1ccc(NCc2ccccc2OCc2ccccc2F)cc1`: the survival is 60%.

Regarding `COc1ccc(Nc2nc3ccccc3nc2NS(=O)(=O)c2ccc(C)cc2)c(OC)c1`, the survival was 63%.

For `COc1cc(OC)c(OC)cc1CN1CCN(S(=O)(=O)c2ccc(NC(C)=O)cc2)CC1`, the survival is 79%. The same measure for `Cc1ccc(C(=O)N2CCc3cc(CNC(=O)COc4ccccc4)ccc32)cc1`: 89%. On to `CC(C)C1N=C2c3ccccc3N=C(SCC(=O)NCc3ccc(F)cc3)N2C1=O` (stereo unspecified), for which the survival is 73%. Turning to `COc1ccc(C2=C(N3CCN(c4cc(Cl)ccc4C)CC3)c3ccccc3C2=O)cc1`, the survival was 95%. The same measure for `CCc1ccc(N2C(=O)C3C(C(=O)OC)=NN(C(C)=O)C3C2=O)cc1` (stereo unspecified): 75%; for `COc1ccccc1N1CCN(C(=O)c2cc3c(s2)-c2ccccc2OC3)CC1`: 88%.

Take `Cc1cc(C)cc(NC(=O)C2CCCN2S(=O)(=O)c2ccc3nc(-c4ccccc4)[nH]c3c2)c1` (stereo unspecified): the survival is 38% (active). Take `Cc1nn2cc(-c3ccc(OC(C)C)cc3)nc2s1`: the survival is 84%. The same measure for `Cc1nc(-c2ccc(F)cc2)sc1CCNC(=O)c1ccc(OC(C)C)cc1`: 67%; for `CN(C)S(=O)(=O)c1ccc(C(=O)NCCSc2c(-c3ccccc3)[nH]c3ccccc23)cc1`: 68%; for `O=C(Nc1ccc(-c2nc3cc(NC(=O)c4ccccc4F)ccc3o2)cc1)c1ccccc1F`: 90%. For the compound `CCOC(=O)CSc1nnc(CNc2ccc(C)cc2C)n1-c1ccccc1`, the survival was 58%. As to `CCOc1ccc(N(C)C(=O)c2oc(=O)c3ccccc3c2-c2ccccc2)cc1`, the survival was 55%. On to `Cc1noc(/C=C/c2ccccc2F)c1S(=O)(=O)N1CCC(C(=O)NCc2ccco2)CC1`, for which the survival is 107%. Take `CC(=O)Nc1cc(-c2ccccc2)nn1Cc1cccc(Cl)c1`: the survival was 57%. The same measure for `Cc1cccc(N(CC(=O)NCCSCc2cccc(Cl)c2)S(=O)(=O)c2ccccc2)c1C`: 57%. The same measure for `O=C(Nc1ccc(CN2CCCCC2)cc1)c1cccnc1Cl`: 71%; for `Cc1ccc(-n2ncc3c(=O)n(Cc4ccccc4C)cnc32)cc1C`: 127%.

In the case of `O=C(Nc1ccc(F)cc1)Nc1csc2c1CCCC2`, the survival was 4% (active). The same measure for `O=C(NCC(c1ccco1)S(=O)(=O)c1cccs1)c1ccccc1` (stereo unspecified): 63%. The same measure for `CC(C)c1ccc(S(=O)(=O)c2nnn3c2nc(NC2CCCC2)c2sccc23)cc1`: 65%; for `Cn1c(=O)n(CCCc2ccccc2)c(=O)c2c1nc1n2CCN1c1ccccc1`: 75%.

As to `O=C(Nc1nc2nc(-c3ccccc3)cc(=O)n2[nH]1)c1ccc(Cl)cc1`, the survival was 65%. The same measure for `CCN(CC)N=Nc1ccc(NC(C)=O)cc1`: 113%. The same measure for `CCOc1ccc(OCC)c(NS(=O)(=O)c2c(C(=O)N3CCCCCC3)c(C)n(C)c2C)c1`: 76%.

For `COc1cc(NC(=O)CSc2ccc(-c3sc(-c4ccccc4)nc3C)nn2)cc(OC)c1`, the survival was 19% (active). The same measure for `Cc1oc2ncn(CC(C)C)c(=O)c2c1C(=O)NCCCN(Cc1ccccc1)C(C)C`: 117%; for `COC(=O)c1ccc(OCC2c3cc(OC)c(OC)cc3CCN2C(=O)c2ccc(F)cc2)cc1` (stereo unspecified): 76%. The same measure for `CCc1ccc(N2CC(c3nc4ccccc4n3Cc3ccccc3C)CC2=O)cc1` (stereo unspecified): 52% (active); for `COc1ccc(C(=O)Nc2nc3n(n2)C(c2ccc(Cl)cc2)C=C(c2ccccc2)N3)cc1OC` (stereo unspecified): 59%.

With `CCCCSCCCNC(=O)CN1C(=O)COc2ccc(S(=O)(=O)N3CCCC3)cc21`, the survival was 66%. The same measure for `COc1ccc2c(=O)c(NC(=O)Nc3ccc(F)cc3F)c[nH]c2c1`: 92%. In the case of `Cc1nn(-c2ccc(N3CCOCC3)nn2)c(C)c1CCC(=O)NCc1ccc(Cl)cc1`, the survival is 107%. The same measure for `O=S(=O)(c1ccccc1)c1nc(-c2ccc(Cl)cc2Cl)oc1N1CCCCC1`: 90%; for `CCc1ccc(OCC(=O)Nc2ccc(Cl)c(-c3nc4ncccc4o3)c2)cc1`: 47%; for `O=C(c1ccccc1)C(Nc1ccccn1)c1ccccc1` (stereo unspecified): 99%. The same measure for `Cc1ccc(CSc2ncc(Cl)c(C(=O)Nc3nc4ccc(C)cc4s3)n2)cc1`: 53%; for `CCOc1ccccc1CN(CCc1ccc2c(c1)OCO2)Cc1cccc(OC)c1OC`: 34% (active); for `Cc1ccc(S(=O)(=O)N2C(=O)CCC2C(=O)N2CCCC2)cc1` (stereo unspecified): 97%. The same measure for `CCCCNC(=O)c1c(C)oc2ncn(CC(C)C)c(=O)c12`: 6% (active); for `Cc1ccc2c(c1)nnn2C1CCN(CC(=O)N(c2ccccc2)c2ccccc2)CC1`: 98%. `COc1ccc(S(=O)(=O)Nc2ccc3oc4c(c3c2)C(=O)CC(C)(C)C4)cc1`: the survival was 159%. As for `Cc1ccc2c(c1C)NC(=O)CC2c1ccc(Cl)cc1Cl` (stereo unspecified), the survival was 4% (active).

As to `Cc1cccc(NS(=O)(=O)c2ccc3[nH]c(=O)[nH]c3c2)c1C`, the survival is 78%.

As for `Cc1ccc(C)c(N2CCN(S(=O)(=O)c3cn(C)c(C)n3)CC2)c1`, the survival was 72%.

As for `Cc1cccc(CNC(=O)c2ccc3nc(Cc4ccccc4)oc3c2)c1`, the survival was 124%. As to `COc1cccc(NC(=O)CCNS(=O)(=O)c2ccc(Br)s2)c1`, the survival was 37% (active).

Consider `COc1ccc(-c2cc(C(=O)Nc3ccc4c(c3)OCO4)no2)cc1OC`, for which the survival was 65%.

As for `Cc1c(NC(=O)Cc2ccc(Cl)cc2)cccc1-c1nc2cccnc2s1`, the survival was 114%.

For `O=C(COc1ccc(F)cc1)Nc1nnc(S(=O)(=O)N2CCc3ccccc32)s1`, the survival is 17% (active). The same measure for `CCOC(=O)c1ccc(NC(=O)CCCc2nc(-c3cc(OC)c(OC)c(OC)c3)no2)cc1`: 44% (active); for `CCc1nc2c(cnn2-c2ccc(C)cc2)c(=O)n1-c1ccc(C)cc1`: 47%. Consider `Cc1ccc(N2C(=O)SC(Nc3ccccc3)C2=O)cc1` (stereo unspecified), for which the survival was 83%. As to `Fc1ccc(C(Nc2ccccc2Cl)c2nnc(-c3ccccc3Cl)o2)cc1` (stereo unspecified), the survival was 83%.
